p53 reactivator: qHTS assay for re-activators of p53 using a Luc reporter. Potency, µM (top dose mostly 92.2 µM), for inactives: top-dose activity change, positive = activation, actives largely listed as activators. H1299 p53-A138V BP100-luciferase reporter, luminescence, 24 h. 320,000 compounds, 0.063% hits. AID 504706, 2011; note: potency is the fitted concentration of half-maximal effect; % of control where 0% means no effect; nearly all actives have a fitted effect of over 45% in size
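H1299 (p53-null), stable ts p53-A138V + BP100-Luc; 1000 cells/well, Opti-MEM/10% FBS; cpd 4 pt, 1:5; 24 h, 37 deg C, 5% CO2; detection reagent 10 min RT; luminescence.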
ELG1 repair inh: qHTS screen for small molecules that inhibit ELG1-dependent DNA repair in human embryonic kidney (HEK293T) cells expressing luciferase-tagged ELG1. HEK293T ELG1-luciferase reporter, luminescence, 16 h; DNA damage induced by 5-fluorouridine. Potency, µM (titrated, usually from 46.1 µM), inactives show at the top dose activity change, negative = inhibition, actives largely listed as inhibitors. AID 504467, 2011. 330,000 compounds, 2.3% hits; note: potency is the fitted concentration of half-maximal effect; % is set by controls: 0 for no effect and ±100 for the full control effect; nearly all actives have a fitted effect of over 55% in size
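Cells (2,000 per well) received 5-fluorouridine plus test compound or DMSO and were incubated 16 hr at 37 °C, 5% CO2. Luciferase activity was read by luminescence 30 min after ONE-Glo addition; signal suppression marked inhibition of damage-induced ELG1 function.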
VP16 counter: VP16 counterscreen qHTS for inhibitors of ROR gamma transcriptional activity; Drosophila S2 Gal4-VP16 UAS-luciferase, luminescence, 20 h; Potency, µM (highest dose often 53.6 µM), inactives show at the top dose activity, negative = inhibition, usual class: inhibitors; 310,000 compounds, 3.5% hits; AID 2546, 2010;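 note: Gal4-VP16 expression switched on by copper sulfate through the metallothionein promoter; potency is the fitted concentration of half-maximal effect; % is set by controls: 0 for no effect and ±100 for the full control effect; nearly all actives have a fitted effect of over 50% in size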
Giardia killer: Small Molecules that selectively kill Giardia lamblia: qHTS. Giardia lamblia trophozoite viability. activity change, % at 7.66 µM, hits read low. 340,000 compounds, 0.15% hits. AID 540267, 2011; in the data active = activity change below about -80%; inconclusive = between about -30% and that limit;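 note: parasites exposed to compound for two days anaerobically before the ATP read; % is set by controls: 0 for no effect and ±100 for the full control effect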
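Giardia lamblia trophozoites (100 cells/well) were incubated with compounds for 48 h at 37 deg C under anaerobic conditions. Viability was read as ATP content by one-step luminescence after 15-30 min at room temperature.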
BRCA1 expr act: qHTS Assay to Identify Small Molecule Activators of BRCA1 Expression; MCF7-BRCA1-FFLuc reporter, luminescence, 48 h; response scale: scaled: vehicle 0%, 10 µM genistein 100%; Potency, µM (top dose mostly 46.1 µM), for inactives: at the top dose activation, actives largely listed as activators; 380,000 compounds, 1.1% hits; AID 624202, 2012; note: potency is the fitted concentration of half-maximal effect; nearly all actives have a fitted effect of over 80% in size
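Using MCF7 cells harboring a BRCA1 firefly luciferase reporter, plated 2 h before compound pinning, the screen measured luminescence after 48 h incubation. Responses were normalized to DMSO and 10 microM genistein, then fitted for concentration-effect.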
RORg inh: qHTS for inhibitors of ROR gamma transcriptional activity; Nuclear receptor ROR-gamma (Mus musculus), P51450; Drosophila S2 Gal4-RORgamma UAS-luciferase reporter, 20 h; Potency, µM (series often up to 53.6 µM), for the others: at the highest dose activity change, negative = inhibition, actives largely listed as inhibitors; 310,000 compounds, 5.4% hits; AID 2551, 2010; note: potency is the fitted concentration of half-maximal effect; % is set by controls: 0 for no effect and ±100 for the full control effect; nearly all actives have a fitted effect of over 60% in size
Target sequence (P51450 whole entry, looked up, the tested form may be a part): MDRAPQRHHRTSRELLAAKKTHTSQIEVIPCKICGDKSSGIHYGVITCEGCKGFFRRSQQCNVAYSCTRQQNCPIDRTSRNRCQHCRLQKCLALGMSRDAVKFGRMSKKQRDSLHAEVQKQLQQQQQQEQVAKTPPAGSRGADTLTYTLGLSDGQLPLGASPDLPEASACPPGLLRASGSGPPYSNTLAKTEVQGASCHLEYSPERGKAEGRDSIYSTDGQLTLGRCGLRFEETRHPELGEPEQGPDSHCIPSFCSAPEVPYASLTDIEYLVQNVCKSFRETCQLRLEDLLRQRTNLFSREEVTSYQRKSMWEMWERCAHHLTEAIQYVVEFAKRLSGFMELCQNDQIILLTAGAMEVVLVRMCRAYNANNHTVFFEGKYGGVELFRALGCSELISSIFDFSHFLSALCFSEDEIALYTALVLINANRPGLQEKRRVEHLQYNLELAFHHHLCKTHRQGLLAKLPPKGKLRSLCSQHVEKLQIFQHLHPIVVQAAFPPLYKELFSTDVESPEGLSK
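ROR gamma transcriptional activity was tracked as Gal4-UAS luciferase output in stably transfected Drosophila Schneider cells, with compound added 1 hr before 700 uM copper sulfate induction and a 20 hr ambient-temperature incubation.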
* marks the source's active call; other numbers are inactive results; ? = inconclusive; · = not tested or not shown; [ ] = dose if it differs, or a comment. Rows were chosen to be rich in hits. Some 7.6% of all compounds tested hit in one or more screens of this group. Unless noted, calls come from the whole dose curve; as a rule, active = well fitted curve in the direction sought with a large enough effect; inconclusive = small, poorly fitted or top-dose-only effect, or another doubt; inactive = no such curve, though single readings can be large; an effect the other way counts as inactive or inconclusive.

SMILES	p53 reactivator	ELG1 repair inh	VP16 counter	Giardia killer	BRCA1 expr act	RORg inh
CC(C)=CCC[C@](C)(O)C1CC=C(C)CC1 (some centres not stated)	·	·	1%	·	·	5%
N#C/C(=C(/O)CSc1nnc(Cc2cccs2)n1C1CCCCC1)c1nc2ccccc2[nH]1	11%	?	0%	3	-57%	-23%
COc1ccc(-n2cc(-c3ccc(OC)c(OC)c3)[nH]c2=S)cc1	8%	20%	10µM*	-8	-6%	2µM*
O=C(NCc1ccccc1)c1ccc2c(c1)C(=O)N(CC1CCCO1)C2=O (configuration not stated)	-1%	12%	-4%	12	8%	9%
O=C(NCc1cccnc1)C1CCC(CNS(=O)(=O)c2cccc3nsnc23)CC1 (configuration not stated)	-2%	5%	0%	-22	11%	-3%
C=CCn1c(NC(=O)c2ccc(C)cc2)nc2ccccc21	·	?	0.79µM*	-6	69%	0.4µM*
CCc1ccc(-c2cn(C3CCCCC3)c(=S)[nH]2)cc1	16%	?	?	2	0%	0.71µM*
Cc1ccc(/C=N/NC(=O)c2ccc3ccccc3c2)s1	4%	12%	5µM*	25	36%	3.5µM*
O=C(Nc1ccc(F)c(Cl)c1)C1CCCC1	·	·	·	17	0%	·
CC(C)(C)c1ccc2c(c1)OC(C(=O)N/N=C\c1ccccn1)CO2 (configuration not stated)	2%	6%	18µM*	21	-1%	?
CCN(CC)C(=O)CSc1nc2cc(OC)c(OC)cc2c(=O)n1Cc1ccc(Cl)cc1	-8%	?	2%	-26	2%[1.84 µM]	27%
CC(=O)NS(=O)(=O)c1ccc(NC(=O)c2ccc(NC(=O)c3cccs3)cc2)cc1	6%	18%	·	-7	10%	·
COc1ccc(-n2c(=O)c(-c3ccc(Cl)cc3)nc3cncnc32)cc1	·	·	-6%	·	·	?
Cc1ccc(-c2csc(N(CCc3ccccc3)C(=O)COc3ccccc3)n2)cc1	1%	8%	-2%	-15	22%	0%
Fc1ccc(C2CC(c3cccs3)=NN2C(=S)Nc2ccccc2)cc1 (configuration not stated)	-1%	13%	-11%	-17	-4%	7.9µM*
CC(C)(C)c1ccc(C(=O)NCC(=O)OCc2cc(=O)n3nc(C4CC4)sc3n2)cc1	·	·	·	·	16%	·
CCOC(=O)CNc1c(-c2ccccc2)nc2ccc(Cl)cn12	11%	?	?	-14	7%	?
O=C(NCCc1ccccc1)c1cc(-c2ccco2)on1	?	?	-10%	0	?	?
CCOC(=O)N1CCC(NC(=O)CCc2nc(-c3ccc(C)cc3)no2)CC1	0%	13µM*	-10%	16	-24%	20%
C=CCn1c(SCC(=O)O)nnc1-c1ccc(C(C)(C)C)cc1	-4%	0%	?	-5	0%	14µM*
O=[N+]([O-])c1c(NCCCO)cc(SCc2ccco2)c2nonc12	-13%	4%	?	7	-51%	?
CCOC(=O)c1c(-c2ccc(C)o2)csc1NC(=S)NC(=O)c1ccc(F)cc1	-1%	-12%	3.2µM*	-10	-39%	1.8µM*
CCCNC(=O)NC(=O)CN1C(=O)NC(C)(c2ccc(C)cc2)C1=O (configuration not stated)	-6%	2%	1%	-5	4%	41%
N#CC(C#N)=c1ccc2c(c1)N1C3=C(CCCC3)CC3CCCCC31N=2 (configuration not stated)	-1%	-11%	0%	-1	-33%	-10%
CCN(CC)CCCNc1cc(C)nc2cc(-c3cccs3)nn12	0%	16%	?	-28	21%	11µM*
SMILES	p53 reactivator	ELG1 repair inh	VP16 counter	Giardia killer	BRCA1 expr act	RORg inh
Cc1csc2ncnc(NC3CCN(Cc4ccccc4)CC3)c12	-5%	7%	2.8µM*	9	-48%	2.5µM*
Cc1cc(OCC(=O)NNC(=S)NC(=O)c2cccs2)ccc1Cl	2%	-3%	?	-9	-23%	7.9µM*
O=[N+]([O-])c1ccc(/C=N/Nc2nc(NCc3ccccc3)nc(N3CCOCC3)n2)cc1	2%	7.3µM*	7%	0	-30%	-21%
COc1ccc(NC(=S)NC(=O)Cc2ccccc2)cc1	·	?	7.1µM*	-11	53%	8.9µM*
COc1ccccc1OCCn1cc(/C=N/NC(=O)c2ccncc2)c2ccccc21	-2%	-27%	?	11	-34%	6.3µM*
CN(Cc1ccccc1)C(=O)c1[nH]cnc1C(=O)NCC(=O)OCc1ccccc1	·	1%	-30%	-16	-8%	11µM*
COc1ccc2[nH]c(-c3ccc(F)cc3F)cc(=O)c2c1	·	·	4%	·	·	-22%
COc1ccc(CNC(=O)/C=C/c2cc([N+](=O)[O-])ccc2OC(F)F)cc1OC	-5%	21µM*	-3%	-13	-2%	-9%
Oc1ccc(/C=C/c2ccc3ccccc3n2)cc1	-10%	?	11µM*	?	-39%	7.9µM*
CCC(C)[C@H](N)c1nnc(SCC(=O)Nc2ccc(C)cc2C)o1 (some centres not stated)	-7%	13%	-3%	38	-11%	-26%
O=C1CSC(c2ccc3c(c2)OCO3)N1c1ccc(Oc2ccccc2)cc1 (configuration not stated)	4%	-10%	-5%	-2	5%[1.84 µM]	15%
CCOC(=O)C1CCN(C(=O)CNC(=O)c2nn(-c3ccc(OC)c(Cl)c3)c(=O)c3ccccc23)CC1	?	15µM*	-7%	-1	8%	1%
CCCN1CNC(=S)N(c2ccccc2C)C1	12%	22%	?	3	2%	11µM*
c1ccc(CN2CCC(=NNc3nc4ccccc4[nH]3)CC2)cc1	1%	1%	-25%	-8	-37%	22µM*
COc1ccccc1C=NNC(=O)c1ccncc1	·	·	·	-9	-5%	·

Compound activity: PubChem, National Center for Advancing Translational Sciences (NCATS)
